BJeLR viab HTS = BJeLR cell viability loss, primary screen, luminescence, CellTiterGlo ATP. AID 2275, 2010. BJeLR fibroblasts viability, 48 h; HRASV12, hTERT and SV40 LT/ST transformed. viability loss activity score, % (concentration not given with the values). hit rate 0.64% among 30,000; in the data active means viability loss activity score above about 50%;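 further: higher score means fewer live cells and less ATP luminescence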
A1 inhib = inducers of caspase activity in MEF A1-2A-BIM cells, primary screen, A1 inhibitor project, cell-based, CaspaseGlo luminescence; caspase-Glo luminescence, 3 h; percent of clofoctol signal, DMSO as zero; AID 2241, 2010; caspase activation, % (concentration not given with the values); hit rate 0.51% among 21,000;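 active means most replicate scores above 10, or exactly half above 10 with mean activity above 10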;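 further: effector caspase 3 and 7 activity cleaving a DEVD luciferin substrate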
* = called active by the depositor; · = no result shown; ! = not confirmed by another sample. Rows were chosen to be rich in hits. Some 0.89% of all compounds tested hit in one or more screens of this group.

SMILES	BJeLR viab HTS	A1 inhib
Cc1cccc(-n2c(SCC(=O)NCc3ccccc3)nc3c(oc4ccccc43)c2=O)c1	-4	·
CCc1c(C(=O)c2ccc(OC)cc2)oc2c(C)c3oc(=O)cc(C)c3cc12	0	-1
C=CCN(c1ccccc1)S(=O)(=O)c1ccc(F)c(C(=O)Nc2ccc(C(C)C)cc2)c1	16	-1
CNC(=S)NC1CC2CCC1C2 (centres undefined)	-7	·
CCC(=O)N1N=C(c2ccccc2)CC1c1ccc(N(C)C)cc1 (centres undefined)	3	·
CCN1CNC(=S)N(c2ccccc2)C1	4	0
COC(=O)Cn1c(Cl)nc2c1c(=O)n(C)c(=O)n2C	1	0
Cc1ccc(-c2nc(-c3ccccc3)no2)cc1	10	-6
CC(C)=CCc1c(O)cc(O)c2c1O[C@H](c1ccccc1)CC2=O	2	23*
C[C@@H]1CC[C@]2(C(=O)O)CC[C@]3(C)C(=CCC4[C@@]5(C)CC[C@@H](O)[C@](C)(C(=O)O)C5CC[C@]43C)C2[C@H]1C (some centres undefined)	·	0
O=C1NCC(O)=C1C=Nc1ccc(C2CCCCC2)cc1	4	·
O=C(CSc1nc2ccccc2c(=O)n1CCc1ccccc1)NCCc1ccccc1	1	-1
COc1cccc(-c2cc(NCc3ccc4c(c3)OCO4)nc(N)n2)c1	60*	3
c1cc(-c2nc3ccccc3s2)nc(-c2nc3ccccc3s2)c1	-2	0
O=C(CN1C(=O)/C(=C/c2ccccc2Cl)SC1=S)Nc1ccccc1C(F)(F)F	1	·
Cc1c(C(=O)NC(C)C)oc2ccc(S(=O)(=O)N3CCCC3)cc12	4	·
Cc1cc(C)c2nc(NC3=NC(c4ccccc4)CC(=O)N3)nc(C)c2c1 (centres undefined)	0	0
Cc1ccccc1C(=O)Nc1cccc(-c2cn3ccccc3n2)c1	5	-1
CCCCS(=O)CSc1nc(-c2cccs2)cc(-c2ccccc2)c1C#N (centres undefined)	-6	0
Cn1c2ccccc2c2cnn(CC(=O)O)c(=O)c21	-2	0
O=C(Nc1ccccc1C(=O)O)c1ccccc1Cl	-1	-1
CC1OC(OC2C(C(=O)O)OC(O[C@H]3CC[C@@]4(C)C(CC[C@]5(C)C4CC=C4C6CC(C)(C)CC[C@]6(C(=O)OC6OC(CO)C(O)C(O)C6O)CC[C@]45C)C3(C)C)C(O)C2O)C(OC2OCC(O)C(O)C2O)C(O)C1O (some centres undefined)	-2	0
COc1ccc(C2=NOC(C(=O)Nc3ccc(C)cc3)C2)cc1 (centres undefined)	5	·
C=C(C)C(=O)O[C@H]1[C@H]2C(=C)C(=O)O[C@@H]2C[C@@H](C)/C=C/C(=O)[C@](C)(O)[C@@H]1OC(C)=O	59*	2
CC(C)c1c(O)ccc2c1CCC1C(C)(C)CCC[C@]21C (some centres undefined)	5	43*
SMILES	BJeLR viab HTS	A1 inhib
O=C(CCn1c(SCc2cccc(F)c2)nc2ccccc2c1=O)NCCc1ccccc1	-2	19*
COc1ccccc1CC(=O)Nc1ccc(-c2nc3ccccc3[nH]2)cc1	23	29*
O=c1c2nnn(Cc3ccc(F)cc3)c2ncn1Cc1ccc(F)cc1	10	1
FC(F)(F)c1[nH]nc(-c2ccccc2)c1C12CC3CC(CC(C3)C1)C2	5	11*
O=C(C1CC1)N1CCc2cc(Br)cc(S(=O)(=O)NCCc3ccccc3Cl)c21	1	·
Cc1ccc(C)c(N2CCN(CCCNC(=O)c3nnc(Cc4c(F)cccc4Cl)o3)CC2)c1	21	·
CC(C)c1cc(NC2CCCCC2)n2c(nc3ccccc32)c1C#N	9	-2
COc1cccc2sc(=NC(=O)Cc3cccc4ccccc34)n(C)c12	5	10*
CC1CC[C@@]2(OC1)O[C@H]1CC3C4CC=C5C[C@@H](O[C@@H]6O[C@H](CO)[C@@H](O[C@@H]7O[C@@H](C)[C@H](O)[C@@H](O)[C@H]7O)[C@H](O)[C@H]6O[C@@H]6O[C@@H](C)[C@H](O)[C@@H](O)[C@H]6O)CC[C@]5(C)C4CC[C@]3(C)[C@@]1(O)[C@@H]2C (some centres undefined)	92*	-3
CC(C)c1ccc2c(c1)CCC1[C@](C)(C(=O)O)CCC[C@]21C (some centres undefined)	2	0
COC(=O)c1ccc2c(=O)n(CCC3=CCCCC3)c(SCC(=O)C(C)(C)C)nc2c1	-2	1
COc1cc([C@@H]2c3cc4c(cc3[C@@H](O[C@@H]3O[C@@H]5CO[C@@H](C)O[C@H]5[C@H](O)[C@H]3O)[C@H]3COC(=O)[C@H]23)OCO4)cc(OC)c1O	15	0
COc1ccc(C(=O)Nc2ccc(-c3cn4ccccc4n3)cc2)cc1	8	31*
CC12CC3(C)CC(C)(C1)CC(CN=Cc1ccc(O)cc1)(C2)C3	3	13*
COc1ccc(-c2nc3ccccc3s2)cc1	60*	-7
COc1ccccc1C1CCN(Cc2cccc3ccccc23)CC1	2	2
Nc1ncnc2c1c(I)cn2C1OC(CO)C(O)C1O (centres undefined)	63*	26*
C=CCc1ccc(O[C@@H]2O[C@H](CO)[C@@H](O)[C@H](O)[C@H]2O)c(O[C@@H]2O[C@H](CO)[C@@H](O)[C@H](O)[C@H]2O)c1	70*	0
c1csc(CSc2nc3ccccc3[nH]2)c1	5	·
CC1(C)CC[C@]2(C(=O)O)CC[C@]3(C)C(=CCC4[C@@]5(C)CC[C@H](O[C@@H]6O[C@H](CO)[C@@H](O)[C@H](O)[C@H]6O)C(C)(C)C5CC[C@]43C)[C@@H]2C1 (some centres undefined)	1	0
CC(Oc1ccccc1)C(=O)NC1CCSC1=O (centres undefined)	-1	1
CC1=C(C(=O)OC2CCCCCCC2)C(c2ccccc2C(F)(F)F)CC(=O)N1 (centres undefined)	4	·
C=C(C)CC1(NC(C)c2ccccc2)CCCCC1 (centres undefined)	0	9.8*
CCC(=O)Nc1cccc(-c2cn3cccnc3n2)c1	1	·
Cn1cccc1/C=C1\CCc2ccccc2C1=O	73*	·
SMILES	BJeLR viab HTS	A1 inhib
COc1cc(CC(C)C(C)Cc2ccc(O)c(OC)c2)ccc1O (centres undefined)	118*	8
CCCOc1ccc2nc(NC(=O)OC)[nH]c2c1	58*	2
COc1ccc(CCNc2nc3c(c(C(F)(F)F)n2)CC(C)CC3)cc1OC (centres undefined)	2	·
Cc1cc(-c2c(C(=O)Sc3ccccc3)c(C)nn2-c2ccccc2)no1	0	0
OC(CN1CCNCC1)Cn1c2ccc(Br)cc2c2cc(Br)ccc21 (centres undefined)	8	16*!
Cc1ccc(N2C(=O)c3ccccc3C2C(=O)c2ccc(C)cc2O)cc1 (centres undefined)	0	1
